ADAM17 inh: inhibits human ADAM17. P78536. recombinant ADAM17, EDANS/DABCYL FRET peptide cleavage. inhibition, % at 6.95 µM. hit rate 0.83% among 370,000. AID 720648;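 active = inhibition above the mean of compounds lying between control limits plus 3 SD, set per campaign, cut at about 8.5% in these data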
ADAM10 inh: inhibits human ADAM10; hit rate 0.62% among 370,000; inhibition, % at 7 µM; O14672; recombinant ADAM10, EDANS/DABCYL FRET peptide cleavage, 3 h; AID 720582;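 active = inhibition above a per-campaign cutoff equal to the mean of compounds falling between control-based bounds plus 3 SD, cut at about 20% in these data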
Target sequence (O14672 214-748 limits assumed): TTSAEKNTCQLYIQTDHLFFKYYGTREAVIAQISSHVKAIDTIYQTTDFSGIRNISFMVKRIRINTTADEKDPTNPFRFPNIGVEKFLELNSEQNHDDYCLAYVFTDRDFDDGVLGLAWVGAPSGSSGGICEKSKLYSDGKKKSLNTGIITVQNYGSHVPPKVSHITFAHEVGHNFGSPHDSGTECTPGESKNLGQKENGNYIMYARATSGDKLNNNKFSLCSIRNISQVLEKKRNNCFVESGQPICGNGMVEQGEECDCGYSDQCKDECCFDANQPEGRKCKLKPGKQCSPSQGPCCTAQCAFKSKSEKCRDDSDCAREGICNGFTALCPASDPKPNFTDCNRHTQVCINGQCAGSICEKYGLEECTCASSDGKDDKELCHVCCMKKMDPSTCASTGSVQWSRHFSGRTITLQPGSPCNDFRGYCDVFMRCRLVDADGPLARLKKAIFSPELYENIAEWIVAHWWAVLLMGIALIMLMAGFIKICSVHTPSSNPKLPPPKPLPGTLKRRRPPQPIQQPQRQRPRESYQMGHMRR
PLC-gamma1 inh: inhibitors of human phospholipase C gamma1. P19174. purified PLC-gamma1, fluorogenic substrate, fluorescence. inhibition, % at 12.2 µM. hit rate 0.84% among 370,000. AID 720700; in the data active = inhibition above about 9.5%
KLK7 zymogen act: proKLK7 (human) activation, primary screen. hit rate 0.9% among 370,000. activation, % at 7 µM. P49862. purified proKLK7, EDANS-DABCYL substrate fluorescence; 100% is mature enzyme control, 0% vehicle;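 active = activation above the mean of all tested compounds plus 3 SD, computed per campaign excluding outliers beyond control limits, cut at about 13% in these data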
PLC-beta3 inh: PLC-beta3 (human) inhibition, primary screen. Purified PLC-beta3, fluorogenic substrate, fluorescence. inhibition, % at 12.2 µM. hit rate 0.18% among 370,000; in the data active = inhibition above about 11%
ADAM10 confirm: human ADAM10 inhibition, confirmation; shares compounds with ADAM10 inh; hit rate 1% among 2,100; inhibition, % at 6.95 µM; AID 743208; ADAM10 QFRET peptide cleavage, EDANS fluorescence;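 active = inhibition above about 20% chosen separately for each screening run, limit read from the data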
ADAM17 counter: ADAM17 inhibition, counter-screen for ADAM10 exosite hits | ADAM17 QFRET peptide cleavage, EDANS fluorescence | AID 743214 | hit rate 0.5% among 2,100 | shares compounds with ADAM10 inh | inhibition, % at 6.95 µM;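 active = mean triplicate inhibition above the solvent-only control wells' mean plus 3 SD, cut at about 12% in these data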
Numbers stand for hits; i = inactive; nt = no result shown. Shown are actives, neighbours in structure and some others; about 2.9% of the full set was active somewhere.

SMILES	ADAM17 inh	ADAM10 inh	PLC-gamma1 inh	KLK7 zymogen act	PLC-beta3 inh	ADAM10 confirm	ADAM17 counter
O=C(NCc1ccccc1)C1=C[C@H](c2ccccc2)C[C@H](OCc2ccc(CO)cc2)O1	i	20	i	i	i	i	i
OC(c1ccc(F)c(F)c1)c1nc(-c2ccc(Cl)cc2)cs1 (stereo not drawn)	i	20.0	i	i	i	i	i
O=C(Nc1ccc(OC(F)F)c(Cl)c1)C(c1ccccc1)c1ccccc1	14	28	i	i	i	i	i
O=C(N[C@H]1C[C@@H]2O[C@H](CO)CC[C@@H]2O[C@@H]1CCc1ccc(-c2cccnc2)cc1)c1cccc(F)c1	i	i	i	i	i	nt	nt
COC(C(=O)Nc1ccc(S(=O)(=O)Nc2cccc3ccccc23)cc1)c1ccccc1 (stereo not drawn)	i	21	i	i	i	i	i
CN(C)CCCN1c2ccc([N+](=O)[O-])cc2CCc2cc([N+](=O)[O-])ccc21	i	23	i	i	i	i	i
Cc1oc(-c2ccccc2)cc1C(=O)Nc1ccc(N(C)C)cc1	i	22	i	i	i	i	i
COc1ccc(NC(=O)N(CCc2c(C)[nH]c3ccccc23)Cc2cccs2)cc1OC	i	i	i	i	i	nt	nt
Cc1cc(C)c2c(=O)[nH]n(C3CCCCCC3)c2n1	i	i	i	i	i	nt	nt
C/C(=N/NC(=O)c1ccc(C)s1)c1ccncc1	i	21	i	i	i	i	i
O=C(NCCc1ccccc1)OCc1cn(Cc2ccccc2F)nn1	i	i	i	i	i	nt	nt
CCOC(=O)c1cc(-c2ccccc2)sc1NC(=O)CSc1nnnn1C	i	i	i	i	i	nt	nt
Cc1ccc(CN2CCSc3ccc(C(=O)NCc4cccnc4)cc32)cc1	i	i	i	i	i	nt	nt
COc1ccccc1CN(C)CC(=O)Nc1cccc2ccccc12	i	i	i	i	i	nt	nt
CN(C(=O)[C@@H](C1CC1)[C@@H](O)c1ccc2ccccc2c1)c1ccccc1	i	87	10	i	i	i	i
COc1ccc(-c2ccc(-c3noc(-c4cccc(OC)c4)n3)c(OC)n2)cc1	i	39	i	i	i	73	42
Cc1cc(-c2n[nH]c(=S)n2N=Cc2ccc(-c3ccccc3)cc2)n[nH]1	i	i	i	i	i	nt	nt
Cn1c(=O)c2cc(NC(=O)NCCc3ccccc3)ccc2n1Cc1cccc(C(F)(F)F)c1	i	i	i	i	i	nt	nt
COc1cccc(CN(C)Cc2cc(=O)oc3c(C)c(C)ccc23)c1	i	i	i	i	i	nt	nt
CC(C)[C@@H]1NC(=O)[C@@H]2CSCCS(=O)(=O)N2C1=O	i	i	i	i	i	nt	nt
NC(=O)[C@@H]1CC2(CC(c3cccc(NC(=O)CC(c4ccccc4)c4ccccc4)c3)=NO2)CN1C(=O)COc1ccc(Cl)cc1 (stereo partly drawn)	i	22.6	i	i	i	i	i
CCN(c1ccccc1)S(=O)(=O)c1cc(C(=O)Nc2ccc(F)c(F)c2)ccc1F	i	26	i	i	i	i	i
COc1ccc(NC(=O)Cc2coc3cc(C)c(C(C)C)cc23)cc1S(=O)(=O)N1CCOCC1	i	22	i	i	i	i	i
O=C(NCCc1ccccc1)c1ccc([N+](=O)[O-])cc1	i	i	i	i	i	nt	nt
CCCCC[C@@H](C)N1C[C@@H](COCc2ccccc2)Oc2cc(N3CC[C@@H](O)C3)ccc2S1(=O)=O	i	20.5	i	i	i	i	i
SMILES	ADAM17 inh	ADAM10 inh	PLC-gamma1 inh	KLK7 zymogen act	PLC-beta3 inh	ADAM10 confirm	ADAM17 counter
Cc1cccc(C(=O)NC(=S)N2CCN(C(=S)NC(=O)c3cccc(C)c3)CC2)c1	i	24	i	i	i	i	i
COc1cc(-c2coc3c(C(=O)NC4CCCCC4)cccc23)ccc1O	i	i	i	i	i	nt	nt
COc1ccc(Cl)cc1NS(=O)(=O)c1ccc(S(=O)(=O)N2CCCC2)cc1	i	20	i	i	i	i	i
Cc1cc(SCc2ccccc2)nc(=O)[nH]1	i	i	i	i	i	nt	nt
O=C(COC(=O)CCc1nc2ccccc2s1)Nc1ccc(Cl)cn1	i	24	i	i	i	i	i
CN(CC(=O)Nc1cccc(S(=O)(=O)N2CCCC2)c1)Cc1ccccc1	i	i	i	i	i	nt	nt
C[C@@H](O)C(C(=O)N1CCNCC1)n1cc([C@@H](N)CCCCN)nn1 (stereo partly drawn)	i	22	i	i	i	i	i
O=C(NC1CCCCC1)C1c2ccccc2OCC(=O)N1CCc1c[nH]c2ccccc12 (stereo not drawn)	i	i	i	i	i	nt	nt
CC(C)NC(=O)c1c(CSc2ccccc2)noc1C(=O)NCc1ccccc1	i	81	i	i	i	i	i
COc1ccc(S(=O)(=O)N2CCN(CC(=O)c3ccc(O)c(O)c3)CC2)cc1	i	21.9	i	i	i	i	i
CC(C)(C)NC(=O)c1nc2nc(-c3ccccc3)cc(C(F)(F)F)n2n1	i	i	i	i	i	nt	nt
CSc1nc(C)cc(Oc2ccc(OCCOc3ccccc3)nn2)n1	i	i	i	i	i	nt	nt
CCN(CC)C(=O)C1CCCN(Cc2cccc(F)c2)C1 (stereo not drawn)	i	79.2	i	i	i	i	i
O=C(NN=Cc1ccccc1C(F)(F)F)c1cc(-c2ccc(Cl)cc2)n[nH]1	i	i	i	i	i	nt	nt
Cc1[nH]c2ccccc2c1N=Nc1ccccc1F	i	30	i	i	i	i	i
Cc1cccc(C)c1-n1nnnc1C(c1cc2ccccc2o1)N1CCN(C/C=C/c2ccccc2)CC1 (stereo not drawn)	i	i	i	i	i	nt	nt
O=C(Nc1nc2ccccc2s1)C1c2ccccc2Oc2ccccc21	i	28	i	i	i	i	i
O=C(NCCc1nc2ccccc2[nH]1)/C(=C/c1ccc2c(c1)OCO2)NC(=O)c1ccc(Cl)cc1Cl	i	22	i	i	i	32	i
Cc1ccccc1Nc1nc(N)nc(CSc2ccc(F)cc2)n1	i	i	i	i	i	nt	nt
COc1ccc(NC(=O)c2cccs2)cc1	i	i	i	i	i	nt	nt
O=C(CSc1nnc(SCc2ccccc2)s1)NNC(=S)Nc1ccccc1	i	23.7	i	i	i	i	i
